Hits are enriched below; roughly 2.4% of the tested compounds scored in any of these assays.
D2 ag-1 = human D2 receptor agonism in beta-arrestin assay. activation, % (concentration not given with the values). actives 0.084% (n = 360,000). AID 624465. P14416. DiscoveRx PathHunter D2 beta-arrestin, luminescence, 90 min; 100% = 57 uM dopamine signal; in the data active means activation above about 40%; inconclusive means between about 15% and that limit
Target sequence (P14416 whole entry, looked up): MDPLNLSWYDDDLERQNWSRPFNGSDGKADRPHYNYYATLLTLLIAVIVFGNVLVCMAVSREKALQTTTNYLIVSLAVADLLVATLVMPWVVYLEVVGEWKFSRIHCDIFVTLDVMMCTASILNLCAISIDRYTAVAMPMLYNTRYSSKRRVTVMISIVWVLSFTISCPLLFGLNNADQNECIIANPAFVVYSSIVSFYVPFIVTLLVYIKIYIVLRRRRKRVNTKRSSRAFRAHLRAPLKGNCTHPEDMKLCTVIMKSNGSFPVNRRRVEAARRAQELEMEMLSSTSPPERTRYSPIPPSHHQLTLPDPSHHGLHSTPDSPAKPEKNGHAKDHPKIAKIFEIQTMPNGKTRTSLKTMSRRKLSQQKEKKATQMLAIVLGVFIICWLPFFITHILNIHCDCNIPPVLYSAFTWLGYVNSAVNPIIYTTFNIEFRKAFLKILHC
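Agonist mode: compounds alone added to overnight-plated D2 PathHunter cells for 90 min at 37 C, with 57 uM final dopamine (EC100) defining full response. Beta-arrestin recruitment detected by chemiluminescent reagent, read after 1 h at ambient temperature.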
D2 PAM-1 = positively modulates the human D2 dopamine receptor allosterically; HEK293 T-REx D2, calcium flux, EC20 dopamine potentiation; actives 0.34% (n = 340,000); potentiation, % at 10 µM;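 active means potentiation over 3 SD above the plate norm, cut at about 30% in these data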; further: 0% is about no effect
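Potentiation of an EC20 dopamine calcium response is measured in a force-coupled, tetracycline-inducible Hek293 Trex D2 line. Compound-only kinetic reads over 180 s flag agonists before dopamine addition.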
D2 antag = antagonists of human D2 dopamine receptor; actives 2% (n = 340,000); inhibition, % at 10 µM; AID 485344; P14416; HEK293 TREx D2 cells, calcium flux, dopamine EC80; in the data active means inhibition above about 30%; inactive means below that, where a call was filed; further: 0% is about no effect
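Inhibition of EC80 dopamine-driven calcium flux, recorded kinetically, defines activity here; cells are a tetracycline-induced HEK293 T-REx line expressing force-coupled D2.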
D2 ag-2 = D2 dopamine receptor (human) agonism. P14416. HEK293 T-REx D2 cells, calcium flux agonist mode. activation, % at 2 µM. actives 0.53% (n = 340,000). AID 485358;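 active means activation over 3 SD above normal in the single-dose calcium agonist read, cut at about 30% in these data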; further: 0% is about no effect
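Calcium-flux readout, 1 cycle/sec over 180 s following compound pin transfer, in inducible HEK293 Trex D2 cells (force-coupled); dopamine controls included. Positive calcium responses during this window marked compounds as potential agonists.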
D2 PAM-2 = human D2 receptor positive allosteric modulation; DiscoveRx D2 beta-arrestin cells, luminescence, 90 min; 100% = 57 uM dopamine signal; AID 624464; potentiation, % (no concentration beside the values); actives 0.23% (n = 360,000); in the data active means potentiation above about 50%; inconclusive means mostly about 30% to 49%
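PathHunter D2 cells, attached overnight at 37 deg C, received compound in DMSO plus dopamine at EC20 (50 nM final) for 90 min at 37 deg C. Beta-arrestin recruitment was read as luminescence after 1 h with detection reagent at ambient temperature.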
D3 ag = activates human D3 dopamine receptor beta-arrestin recruitment; shares compounds with D2 ag-2; DiscoveRx D3 beta-arrestin cells, luminescence, 90 min; Potency, µM (series often up to 76.9 µM), for inactives: at the top dose activation, usual class: activators; actives 4% (n = 2,300); AID 720506;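 further: potency means the concentration at half of the fitted maximal effect; 100% = dopamine control response; nearly all actives have a fitted effect of over 70% in size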
D2 ag-3 = activates human D2 dopamine receptor in D3 counterscreen. actives 5.9% (n = 2,300). DiscoveRx PathHunter D2 beta-arrestin, luminescence, 90 min; response scale: percent relative to full dopamine signal. shares compounds with D2 ag-2. AID 720507. Potency, µM (top dose mostly 76.9 µM), for inactives: at the highest dose activation, actives largely listed as activators; further: potency means the concentration at half of the fitted maximal effect; % of control where 0% means no effect; nearly all actives have a fitted effect of over 70% in size
* marks the source's active call; other numbers are inactive results; ? = inconclusive; . = not tested or not shown. Unless noted, the call rests on the fitted dose curve; in most records, active means well fitted activation curve with a large enough effect; inconclusive means small, poorly fitted or top-dose-only effect; inactive means flat fitted curve, though single readings scatter.

SMILES | D2 ag-1 | D2 PAM-1 | D2 antag | D2 ag-2 | D2 PAM-2 | D3 ag | D2 ag-3
O=C1C=C(c2cc(F)ccc2F)C[C@@H](c2ccc(Cl)cc2)C1 | -6 | 2 | 9 | -1 | -5 | . | .
O=C(Nc1ccc(C(F)(F)F)cc1[N+](=O)[O-])O[C@H]1[C@H](Cc2ccccc2)NS(=O)(=O)[C@H]2C[C@@H]3C=C[C@]12O3 | ? | -23 | -3 | 44* | 11 | 12% | 13%
CC(=O)c1cccc(NC(=O)C(C)OC(=O)CCn2c(C)csc2=O)c1 (stereo not given) | -2 | 0 | -11 | 0 | -7 | -6% | -3%
CCC(=O)Nc1ccc2nc(SCCOc3ccc(C)cc3)sc2c1 | . | 9 | . | -1 | . | . | .
O=C(NC1CCCC1)C1CCC(CNS(=O)(=O)c2ccc(F)cc2)CC1 (stereo not given) | -2 | 7 | 15 | -1 | -2 | -9% | 0%
COc1ccc(C)cc1NC(=O)c1ccc(CN2CCN(c3ccccc3)CC2)cc1 | ? | -24 | 89* | 80* | 21 | 14% | ?
COc1cccc(C(=O)O[C@H]2[C@H](C)NS(=O)(=O)[C@H]3C[C@@H]4C=C[C@]23O4)c1 | -4 | -31 | 9 | 2 | -3 | -1% | -4%
OC(CNCC1COc2ccccc2O1)COc1ccccc1F (stereo not given) | 0 | -36 | 96* | 78* | -16 | 17% | 10%
Cc1cccc(C)c1N1CCN(CCn2c(=S)[nH]c3ccccc3c2=O)CC1 | -4 | -20 | 71* | 30 | -3 | -2% | 8%
COc1ccc(CCNC(=O)CCn2c(=O)[nH]c3cc(OC)c(OC)cc3c2=O)cc1OC | -1 | -4 | 13 | 0 | 17 | . | .
COC(c1ccccc1)c1nnc(CCC(=O)N2CCCCCCC2)o1 (stereo not given) | 1 | 7 | -16 | -1 | 3 | . | .
OC(COCc1ccccc1)CN1CCN(c2ccccc2F)CC1 (stereo not given) | 6 | -22 | 111* | 64* | -29 | ? | ?
CC(C)[C@H](Nc1ccc(S(=O)(=O)N2CCOCC2)cc1[N+](=O)[O-])C(=O)OCC(=O)N(C(C)C)C(C)C | 0 | 1 | 23 | 2 | -10 | -9% | 7%
CC(C)(C)NC(=O)C1(N2C(=O)c3ccccc3C2=O)CCCC1 | -2 | . | . | . | -27 | . | .
CCOC(=O)c1c(NC(=S)Nc2ccccc2)sc2c1CCN(CC)C2 | 0 | -14 | -3 | 8 | -23 | -17% | -2%
O=C(Cc1ccc(Cl)cc1)SCc1ccccc1 | -1 | 3 | -17 | 15 | -8 | -20% | -5%
COc1ccc(S(=O)(=O)N2CCCC(C(=O)N3CCN(Cc4ccccc4)CC3)C2)cc1Cl (stereo not given) | -1 | . | . | . | -18 | . | .
Cc1[nH]c2ccccc2c1C(=O)CN1C(=O)C(=O)N(C2CCCC2)C1=O | 0 | 6 | -3 | 0 | -2 | -15% | -5%
O=C(Nc1ccccc1Cl)N1CCN(c2ccccn2)CC1 | 5 | -24 | 15 | 64* | 9 | -2% | -1%
CS(=O)(=O)c1ccc(C(=O)OC2CCOC2=O)cc1[N+](=O)[O-] (stereo not given) | -2 | -2 | 6 | -2 | -1 | . | .
CCC1CCc2c(sc(NC(=O)C3CC=CCC3C(=O)O)c2C#N)C1 (stereo not given) | ? | -19 | 29 | 62* | 8 | 16µM* | ?
Cc1ccc(N2CC(C(=O)Nc3ccc4c(c3)OCO4)CC2=O)cc1 (stereo not given) | -3 | -8 | -6 | -1 | 3 | . | .
Cc1c(NC(=O)C(C)(C)Oc2ccc(Cl)cc2)cccc1-c1nc2ccccc2o1 | . | 0 | . | 0 | . | . | .
CCCNC(=O)C(Cc1ccc(Br)cc1)NC(=O)c1ccc(C#N)cc1 (stereo not given) | -2 | -1 | 19 | 0 | -1 | -8% | -4%
COc1cccc(C(c2sc3nc(-c4ccco4)nn3c2O)N2CCC(C)CC2)c1 (stereo not given) | . | -4 | . | 0 | . | . | .

Compound activity (PubChem BioAssay)
